Rows were chosen to be rich in hits. Some 2.4% of all compounds tested hit in one or more screens of this group.
ULK1 inh – ULK1 kinase inhibitors, primary screen, biochemical, AlphaScreen. Serine/threonine-protein kinase ULK1 (Homo sapiens), O75385. AlphaScreen Atg13 phosphorylation by ULK1, luminescence. inhibition, % at 5.96 µM. 30,000 tested, 1.9% active; in the data active means inhibition above about 43%
ASK1 primary – ASK1 kinase inhibitors, primary screen, biochemical, AlphaScreen; inhibition, % at 7.44 µM; 22,000 tested, 0.99% active; AlphaScreen MKK6 phosphorylation by ASK1, luminescence; in the data active means inhibition above about 35%
AlphaScreen intf – AlphaScreen signal interference by compounds, dose response, artefact control for ASK1 inhibitor project, biochemical, TruHits beads | shares compounds with ASK1 primary | signal interference counterscreen | IC50, µM | 220 tested, 20% active | AID 1159604, 2016;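 active means IC50 of 10 µM or lower in the counterscreen; inactive means IC50 above 10 µM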;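 further: loss of AlphaScreen light from TruHits beads alone with no ASK1 enzyme present; potency of signal reduction so a low IC50 flags an assay artifact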
Numbers stand for hits; i = inactive; nt = no result shown.

SMILES	ULK1 inh	ASK1 primary	AlphaScreen intf
CC(C)n1cnc2c(Nc3ccc(N4CCOCC4)cc3)nc(N3CCN(Cc4ccc5c(c4)OCO5)CC3)nc21	i	41	i
c1ccc(CN2CCC(Nc3nc(Nc4ccc(N5CCOCC5)cc4)nc4c3ncn4-c3ccccc3)CC2)cc1	i	i	nt
COc1ccc(CCNc2nc(Nc3cccc(N(C)C)c3)nc3cc(OC)c(OC)cc23)cc1	i	61	7.6
FC(F)(F)c1ccc(Cn2cnc3c(NC4CCN(Cc5ccccc5)CC4)nc(Nc4ccc(N5CCOCC5)cc4)nc32)cc1	i	40	i
c1ccc(OCCNc2cc(Nc3cnccn3)ncn2)cc1	i	i	nt
FC(F)(F)c1ccc(Nc2nc(NCc3cccc(C(F)(F)F)c3)c3[nH]cnc3n2)cc1	i	i	nt
COc1ccc2c(c1)CC(C(=O)Nc1ccc(-c3cn[nH]c3)cc1OCCN(Cc1ccccc1)Cc1ccccc1)CO2 (configuration not stated)	i	41	i
CC(C)n1cnc2c(NCCO)nc(-c3ccc(N4CCN(C)CC4)cc3)nc21	i	i	nt
O=C(NCc1cccnc1)c1ccc2nc(N3CCc4ccccc4C3)sc2c1	i	i	nt
CC(C)(C)n1cc(NC(=O)C2CC(c3ccccc3[N+](=O)[O-])=NO2)cn1 (configuration not stated)	i	i	nt
Cn1nccc1Nc1nc(N)c2ncn(-c3ccccc3)c2n1	i	i	nt
Cc1ccc(C(=O)Nc2cc(-n3c(C)nc4ncccc4c3=O)ccc2F)cc1	i	nt	nt
COc1ccc(CCNc2nc(Nc3ccc(N4CCOCC4)cc3)nc3c2ncn3C(C)C)cc1	i	i	nt
Oc1ccc(CCNc2nc(N3CCN(Cc4ccc5c(c4)OCO5)CC3)nc3c2ncn3-c2ccsc2)cc1	i	38	i
Cc1cc(NCCc2ccc(O)cc2)nc(Nc2ccc(-n3ccnc3)cc2)n1	i	i	nt
CC(C)n1cnc2c(NC3CC3)nc(-c3ccc(C(=O)NC4CC4)cc3)nc21	i	i	nt
COc1ccc2c(c1)CC(c1nc3c(OC)cc(-c4cn[nH]c4)cc3c(=O)[nH]1)CO2 (configuration not stated)	i	i	nt
COc1cccc(CNC(=O)Nc2ccc(-c3cn[nH]c3C)cc2OCCN2CCOCC2)c1	i	i	nt
c1ccc2c(-c3nccc(Nc4ccc(N5CCOCC5)cc4)n3)csc2c1	i	38	i
CCCCCCCn1c(SCC(O)CCl)nc2c1c(=O)[nH]c(=O)n2C (configuration not stated)	i	nt	nt
O=C(Nc1ccc(N2CCOCC2)cc1)c1csc(Nc2ccc(N3CCOCC3)cc2)n1	i	i	nt
Cc1cc(NCCO)nc(Nc2cccc(N(C)C)c2)n1	i	i	nt
Oc1ccc(CCNc2nc(NC3CCN(Cc4ccccc4)CC3)nc3c2ncn3Cc2ccc(C(F)(F)F)cc2)cc1	i	38.9	i
CC(C(=O)Nc1cnn(-c2cccc(C(=O)Nc3ccc(N4CCOCC4)cc3)c2)c1)c1ccccc1 (configuration not stated)	i	i	nt
Oc1ccc(CCNc2cc(-c3csc4ccccc34)ncn2)cc1	i	i	nt
SMILES	ULK1 inh	ASK1 primary	AlphaScreen intf
CCN(CC)C(=O)c1cccc(OC)c1	i	nt	nt
O=C(O)CCc1nc(-c2ccncc2)no1	i	nt	nt
FC(F)(F)c1ccc(Cn2cnc3c(Nc4ccc5c(c4)OCO5)nc(NC4CCN(Cc5ccccc5)CC4)nc32)cc1	i	46	i
CN(C)c1cccc(Nc2nc(NC3CC3)c3ncn(-c4ccsc4)c3n2)c1	i	i	nt
COc1nc(NCCN(C(C)C)C(C)C)nc(-c2cccc(C(C)=O)c2)n1	i	i	nt
CN(C)CCS(=O)c1cc(-c2cn[nH]c2)ccc1NC(=O)[C@H]1Cc2cc(F)ccc2CN1 (some centres not stated)	i	i	nt
Cc1cc(NCCc2ccc(O)cc2)nc(Nc2cccc(N(C)C)c2)n1	i	55	9
O=C(NC1CCN(Cc2ccccc2)CC1)c1ccnc(-c2ccccc2)c1	i	i	nt
CC(C)n1cnc2c(Nc3ccc4c(c3)OCO4)nc(N3CCN(Cc4ccc5c(c4)OCO5)CC3)nc21	i	i	nt
Cc1nc(C)n(-c2ccc(Nc3cc(-c4cnn(C)c4)ccn3)cc2)n1	i	i	nt
c1cc(Nc2nccc(Nc3ccc(N4CCOCC4)cc3)n2)ccn1	i	i	nt
COc1nc(Nc2ccc(N3CCOCC3)cc2)nc(-c2cccc(N)c2)n1	i	i	nt
CC(=O)Nc1ccc(Nc2cc(Nc3cccc(N(C)C)c3)ncn2)cc1	i	i	nt
NC(=O)c1ccc(-c2nc(NCc3cccc(C(F)(F)F)c3)c3ncn(-c4ccccc4)c3n2)cc1	i	39	i
COc1ccc2c(c1)CC(C(=O)Nc1ccc(-c3cn[nH]c3C)cc1OCC(=O)O)CO2 (configuration not stated)	i	i	nt
Cc1ncn(-c2ccc(Nc3nccc(-c4cc(F)cc(-c5cn[nH]c5C)c4)n3)cc2)n1	i	48	i
COc1cc(Nc2nc(Nc3cccnc3)nc3c2ncn3-c2ccccc2)cc(OC)c1OC	i	i	nt
c1cc(-c2ccc3cnc(Nc4ccc(-n5cnc(N6CCOCC6)n5)cc4)nc3c2)c[nH]1	i	i	nt
c1ccc(CNc2ncnc3nc(N4CCN(Cc5ccc6c(c5)OCO6)CC4)[nH]c23)cc1	i	i	nt
CCN(CC)c1nc(Nc2ccc(N3CCOCC3)cc2)nc(N2CCN(Cc3ccc4c(c3)OCO4)CC2)n1	i	43	i
COc1ccc(CCNc2nc(NC3CCN(Cc4ccccc4)CC3)nc3c2ncn3Cc2ccc(C(F)(F)F)cc2)cc1	i	i	nt
c1ccc(OCCNc2nc(Nc3ccc(-n4ccnc4)cc3)nc3c2ncn3C2CCCCC2)cc1	i	48.9	i
Cc1cc(NC2CCN(Cc3ccccc3)CC2)nc(Nc2ccc(N3CCOCC3)cc2)n1	i	40	i
Cn1nccc1Nc1cccc(C(=O)NCc2cccnc2)n1	i	i	nt
CN(C)c1cccc(Nc2nccc(NCCOc3ccccc3)n2)c1	i	43.1	i
SMILES	ULK1 inh	ASK1 primary	AlphaScreen intf
CC(C)n1c(Nc2ccncc2)nc2c(NCc3cccc(C(F)(F)F)c3)ncnc21	i	i	nt
Cc1ccc(-c2ncn(-c3ccc(Nc4ncc5ccc(-c6cnn(C)c6)cc5n4)cc3)n2)cn1	i	i	nt
CCCN1[C@H](C)[C@H]2CCC[C@]23OCCC=C3[C@H]1c1cccc(Cl)c1	i	i	nt
O=C(Nc1ccc(N2CCOCC2)cc1)C1CCN(c2ccc(Nc3ccc(N4CCOCC4)cc3)nn2)CC1	i	i	nt
CC(C)n1c(N2CCN(Cc3ccc4c(c3)OCO4)CC2)nc2c(NCCOc3ccccc3)ncnc21	i	i	nt
COc1ccc(CCNc2nc(NC3CCN(Cc4ccccc4)CC3)nc3c2ncn3C2CCCCC2)cc1	i	43	i
Oc1ccc(CCNc2nc(Nc3ccccc3)nc3c2ncn3-c2ccccc2)cc1	i	i	nt
COc1ccc(CCNc2nc(Nc3ccc(N4CCOCC4)cc3)nc3c2ncn3-c2ccccc2)cc1	i	37	i
COc1ccc(CCNc2nc(Nc3ccc(N4CCOCC4)cc3)nc3cc(OC)c(OC)cc23)cc1	i	53	6.8
c1ccc(OCCNc2nc(Nc3ccc(N4CCOCC4)cc3)nc3c2ncn3C2CCCCC2)cc1	i	48.2	6.98
COc1cc2c(cnn2-c2cccc(C(=O)NCCN3CCOCC3)c2)cc1Nc1ccccc1	i	i	nt
c1nc2nc(N3CCN(Cc4ccc5c(c4)OCO5)CC3)nc(Nc3ccc(N4CCOCC4)cc3)c2[nH]1	i	i	nt
c1cncc(CNc2nc(N3CCOCC3)nc3c2ncn3C2CCCCC2)c1	i	i	nt
FC(F)(F)c1ccc(Cn2cnc3c(NC4CC4)nc(Nc4ccc(N5CCOCC5)cc4)nc32)cc1	i	i	nt

Source: PubChem BioAssay
